Measurements as given in the supplement of paper PMC7695840.

These compounds were tested on Staphylococcus aureus MW2 (mecA+) (assay: normalized DsRed fluorescence (growth of mecA+ strain) (fraction of control range); higher = more growth of mecA+ strain). Conditions: compound concentration: 150 uM; cefoxitin: subinhibitory; fluorescent label: DsRed.
Method in brief: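 Single-replicate 1536-well plates carried 150 μM compound (1.5% DMSO), onto which 5 µL/well of a 1:1 mix of pre-induced S. aureus MW2 cells was dispensed: gene-carrying cells tagged with DsRed and deletion cells tagged with GFP, in LB with a subinhibitory antibiotic dose set daily. Incubation ran 20 h at 37 °C, 90% humidity, unshaken, followed by DsRed (540/590) and GFP (485/520) reads. Per-plate scaling of each channel used single-strain control medians, and plates with high untreated ratios and rows with DsRed/GFP >10 were excluded.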
For `C[C@]12CCC(=O)C=C1[C@@H]1C[C@@H]1[C@H]1[C@@H]3[C@@H]4C[C@@H]4[C@@]4(CCC(=O)O4)[C@@]3(C)CC[C@@H]12`, the “normalized DsRed fluorescence” value was 0.65.
In the case of `CCOC(=O)[C@H](CCc1ccccc1)N[C@H]1CCc2ccccc2N(CC(=O)O)C1=O`, the “normalized DsRed fluorescence” value is reported as 1.44.
In the case of `CCCc1nc(C(C)(C)O)c(C(=O)OCc2oc(=O)oc2C)n1Cc1ccc(-c2ccccc2-c2nnn[nH]2)cc1`, the “normalized DsRed fluorescence” value is reported as 0.605.
With `CN1[C@@H]2CC[C@H]1C[C@@H](OC(=O)c1c[nH]c3ccccc13)C2` [Tropisetron] the “normalized DsRed fluorescence” value was 0.582.
In the case of `Cc1cccc(N(C)C(=S)Oc2ccc3ccccc3c2)c1`, the “normalized DsRed fluorescence” value is reported as 0.911.
For `CCOC(=O)O[C@]1(C(=O)COC(=O)CC)CC[C@H]2[C@@H]3CCC4=CC(=O)C=C[C@]4(C)[C@H]3[C@@H](O)C[C@@]21C`, the “normalized DsRed fluorescence” value was 1.07.
In the case of `CN1CCN(CC(=O)N2c3ccccc3C(=O)Nc3cccnc32)CC1`, the “normalized DsRed fluorescence” value is reported as 0.759.
With `O=C(O)P(=O)(O)O` the “normalized DsRed fluorescence” value was 0.7.
With `CCC(=O)O[C@@H](O[P@](=O)(CCCCc1ccccc1)CC(=O)N1C[C@H](C2CCCCC2)C[C@H]1C(=O)O)C(C)C` [Fosinopril sodium (Monopril)] the “normalized DsRed fluorescence” value was 0.378.
`O=C(O)c1cc(-c2ccc(F)cc2F)ccc1O` was tested, and the “normalized DsRed fluorescence” value was 0.298.
In the case of `O=C(c1cc(Cc2n[nH]c(=O)c3ccccc23)ccc1F)N1CCN(C(=O)C2CC2)CC1` [Olaparib (AZD2281)], the “normalized DsRed fluorescence” value is reported as 0.856.
With `COCCc1ccc(OCC(O)CNC(C)C)cc1` (stereo unspecified) the “normalized DsRed fluorescence” value was 0.587.
`Nc1nc2c(ncn2COC(CO)CO)c(=O)[nH]1` was tested, and the “normalized DsRed fluorescence” value was 0.948.
`O=C(CCCN1CC=C(n2c(=O)[nH]c3ccccc32)CC1)c1ccc(F)cc1` was tested, and the “normalized DsRed fluorescence” value was 0.702.
In the case of `NC(=O)c1cccnc1` [Nicotinamide (Niacinamide)], the “normalized DsRed fluorescence” value is reported as 0.458.
In the case of `CCOC(=O)C1=C[C@@H](OC(CC)CC)[C@H](NC(C)=O)[C@@H](N)C1`, the “normalized DsRed fluorescence” value is reported as 0.588.
